The whole screen tested about 5,500 compounds, of which about 2,000 (36%) were called active. Not shown: some 18% with an inconclusive outcome. No stated cut-off is given here; in the data, active means normalized growth mostly below about 0.91 (no sharp cut-off); inconclusive means no clear call, values can overlap the other calls; inactive means mostly above about 0.92. Some of the results follow.
Test: chemical genetic growth profiling, strain panel (AID 1159580);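 further: tested at 20 µM; growth read once vehicle control cultures reached saturation at 30 °C; 1 = growth at the plate median or of vehicle wells; lower values mean less growth of the strain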
Conditions: growth OD

Measured: normalized growth

C[C@H](N)[C@H](O)c1ccc(O)c(O)c1
inactive: S. cerevisiae deletion strains, locus YJR066W, strain TOR1, active compounds read low 0.948 | S. cerevisiae deletion strains, locus YJR075W, strain HOC1, active compounds read low 0.993 | S. cerevisiae deletion strains, locus YKL009W, strain mrt4, active compounds read low 0.994 | S. cerevisiae deletion strains, locus YKL068W, active compounds read low 0.986 | S. cerevisiae deletion strains, locus YKL085W, strain MDH1 (second series), active compounds read low 0.983 | S. cerevisiae deletion strains, locus YKL085W, strain MDH1, active compounds read low 0.983 | S. cerevisiae deletion strains, locus YKL160W, strain elf1, active compounds read low 0.981 | S. cerevisiae deletion strains, locus YKR001C, strain vps1, active compounds read low 0.978 | S. cerevisiae deletion strains, locus YKR026C, strain gcn3, active compounds read low 1 | S. cerevisiae deletion strains, locus YKR091W, strain srl3, active compounds read low 0.998 | S. cerevisiae deletion strains, locus YLL001W, strain dnm1, active compounds read low 0.954 | S. cerevisiae deletion strains, locus YLL026W, active compounds read low 1.01 | S. cerevisiae deletion strains, locus YLL041C, strain sdh2, active compounds read low 1.01 | S. cerevisiae deletion strains, locus YLR027C, strain aat2, active compounds read low 1.01 | S. cerevisiae deletion strains, locus YLR039C, strain RIC1, active compounds read low 0.959 | S. cerevisiae deletion strains, locus YLR058C, strain SHM2, active compounds read low 0.993 | S. cerevisiae deletion strains, locus YLR102C, strain apc9, active compounds read low 0.988 | S. cerevisiae deletion strains, locus YLR113W, strain HOG1, active compounds read low 0.967 | S. cerevisiae deletion strains, locus YLR221C, strain rsa3, active compounds read low 0.979 | S. cerevisiae deletion strains, locus YLR258W, strain gsy2, active compounds read low 0.996 | S. cerevisiae deletion strains, locus YLR262C, strain YPT6 (second series), active compounds read low 0.974 | S. cerevisiae deletion strains, locus YLR262C, strain YPT6, active compounds read low 1.04 | S. cerevisiae deletion strains, locus YLR268W, strain sec22, active compounds read low 0.969 | S. cerevisiae deletion strains, locus YLR320W, strain mms22, active compounds read low 1.01 | S. cerevisiae deletion strains, locus YLR330W, strain CHS5, active compounds read low 0.995 | S. cerevisiae deletion strains, locus YLR342W, strain FKS1 (second series), active compounds read low 0.968 | S. cerevisiae deletion strains, locus YLR342W, strain FKS1, active compounds read low 1.01 | S. cerevisiae deletion strains, locus YLR357W, strain rsc2, active compounds read low 0.983 | S. cerevisiae deletion strains, locus YLR370C, strain arc18, active compounds read low 1 | S. cerevisiae deletion strains, locus YLR371W, strain rom2, active compounds read low 0.963 | S. cerevisiae deletion strains, locus YLR384C, strain iki3, active compounds read low 0.998 | S. cerevisiae deletion strains, locus YLR418C, strain cdc73, active compounds read low 0.948 | S. cerevisiae deletion strains, locus YML016C, strain PPZ1, active compounds read low 0.994 | S. cerevisiae deletion strains, locus YML032C, strain rad52, active compounds read low 0.988 | S. cerevisiae deletion strains, locus YML120C, strain ndi1, active compounds read low 0.985 | S. cerevisiae deletion strains, locus YML124C, strain tub3, active compounds read low 0.994 | S. cerevisiae deletion strains, locus YMR058W, strain fet3, active compounds read low 1 | S. cerevisiae deletion strains, locus YMR078C, strain ctf18, active compounds read low 0.973 | S. cerevisiae deletion strains, locus YMR125W, strain sto1, active compounds read low 0.994 | S. cerevisiae deletion strains, locus YMR129W, active compounds read low 1 | S. cerevisiae deletion strains, locus YMR205C, strain PFK2, active compounds read low 0.994 | S. cerevisiae deletion strains, locus YMR223W, strain ubp8, active compounds read low 0.953 | S. cerevisiae deletion strains, locus YMR231W, strain pep5, active compounds read low 0.999 | S. cerevisiae deletion strains, locus YMR263W, strain SAP30, active compounds read low 0.997 | S. cerevisiae deletion strains, locus YMR307W, strain GAS1, active compounds read low 0.95 | S. cerevisiae deletion strains, locus YNL067W, strain RPL9B, active compounds read low 1 | S. cerevisiae deletion strains, locus YNL071W, strain lat1, active compounds read low 1.02 | S. cerevisiae deletion strains, locus YNL183C, strain NPR1, active compounds read low 0.963 | S. cerevisiae deletion strains, locus YNL209W, strain ssb2, active compounds read low 0.991 | S. cerevisiae deletion strains, locus YNL233W, strain BNI4, active compounds read low 0.987 | S. cerevisiae deletion strains, locus YNL248C, strain rpa49, active compounds read low 0.995 | S. cerevisiae deletion strains, locus YNL250W, strain rad50, active compounds read low 0.967 | S. cerevisiae deletion strains, locus YNL271C, strain bni1, active compounds read low 0.964 | S. cerevisiae deletion strains, locus YNL298W, strain CLA4, active compounds read low 0.966 | S. cerevisiae deletion strains, locus YNL307C, strain MCK1, active compounds read low 0.979 | S. cerevisiae deletion strains, locus YNL322C, strain KRE1 (second series), active compounds read low 0.991 | S. cerevisiae deletion strains, locus YNR049C, strain mso1, active compounds read low 1 | S. cerevisiae deletion strains, locus YNR052C, strain pop2, active compounds read low 0.963 | S. cerevisiae deletion strains, locus YOL006C, strain TOP1, active compounds read low 0.878 | S. cerevisiae deletion strains, locus YOL012C, strain htz1 1.03 | S. cerevisiae deletion strains, locus YOL147C, strain pex11, active compounds read low 0.983 | S. cerevisiae deletion strains, locus YOR001W, strain rrp6, active compounds read low 1.02 | S. cerevisiae deletion strains, locus YOR061W, strain CKA2, active compounds read low 0.996 | S. cerevisiae deletion strains, locus YOR069W, strain VPS5, active compounds read low 0.99 | S. cerevisiae deletion strains, locus YOR070C, strain gyp1, active compounds read low 1 | S. cerevisiae deletion strains, locus YOR080W, strain dia2, active compounds read low 1.01 | S. cerevisiae deletion strains, locus YOR083W, strain WHI5, active compounds read low 0.981 | S. cerevisiae deletion strains, locus YOR106W, strain vam3, active compounds read low 0.976 | S. cerevisiae deletion strains, locus YOR136W, strain idh2, active compounds read low 0.991 | S. cerevisiae deletion strains, locus YOR144C, strain elg1, active compounds read low 0.984 | S. cerevisiae deletion strains, locus YOR184W, strain ser1, active compounds read low 0.977 | S. cerevisiae deletion strains, locus YOR231W, strain MKK1, active compounds read low 1.01 | S. cerevisiae deletion strains, locus YOR265W, strain rbl2, active compounds read low 1 | S. cerevisiae deletion strains, locus YOR270C, strain vph1, active compounds read low 1.02 | S. cerevisiae deletion strains, locus YOR290C, strain snf2, active compounds read low 0.958 | S. cerevisiae deletion strains, locus YOR316C, strain cot1, active compounds read low 0.986 | S. cerevisiae deletion strains, locus YPL051W, strain arl3, active compounds read low 0.976 | S. cerevisiae deletion strains, locus YPL078C, strain atp4, active compounds read low 0.989 | S. cerevisiae deletion strains, locus YPL106C, strain sse1, active compounds read low 0.959 | S. cerevisiae deletion strains, locus YPL240C, strain hsp82, active compounds read low 1.01 | S. cerevisiae deletion strains, locus YPL241C, strain CIN2, active compounds read low 1 | S. cerevisiae deletion strains, locus YPL256C, strain CLN2, active compounds read low 0.992 | S. cerevisiae deletion strains, locus YPR119W, strain clb2, active compounds read low 0.982 | S. cerevisiae deletion strains, locus YPR141C, strain kar3, active compounds read low 0.975 | S. cerevisiae deletion strains, locus YPR163C, strain tif3, active compounds read low 0.986 | S. cerevisiae deletion strains, locus YPR167C, strain met16, active compounds read low 0.993 | S. cerevisiae deletion strains, strain wtn01, active compounds read low 0.971 | S. cerevisiae strains, strain wild type, active compounds read low 1.01
